Measurements taken from the antibiotic and cytotoxicity screens of Wong et al. (2023).
About 3,300 (8.5%) of roughly 39,000 compounds were called active. The sample holds actives, similar compounds and a random draw of the others, so the mix is not that of the screen.

The compounds below were run on HepG2 (assay: cytotoxicity call (relative viability < 0.9)). Conditions: 10 µM.
In the case of `C[C@@H]1CN([C@H](C)CO)S(=O)(=O)c2ccc(C#C[C@@H](C)O)cc2O[C@@H]1CN(C)C(=O)C1CCCCC1`, the cytotoxicity call is reported as “inactive”.
For `Cc1cc(=O)oc2cc(O)ccc12`, the cytotoxicity call was “inactive”.
For `C[C@H]1CCCCO[C@@H](CN(C)C(=O)Nc2cccc3ccccc23)[C@@H](C)CN([C@@H](C)CO)C(=O)c2cc(NS(=O)(=O)c3ccc(F)cc3)ccc2O1`, the cytotoxicity call was “inactive”.
With `C[C@H]1CCCCO[C@H](CN(C)C(=O)Nc2ccc3c(c2)OCO3)[C@@H](C)CN([C@@H](C)CO)C(=O)c2cc(NC(=O)C3CCCCC3)ccc2O1` the cytotoxicity call was “inactive”.
In the case of `C[C@H]1CCCCO[C@H](CN(C)Cc2ccccc2)[C@@H](C)CN([C@@H](C)CO)C(=O)c2cc(NC(=O)Nc3ccc(F)cc3)ccc2O1`, the cytotoxicity call is reported as “active”.
`Cc1ccc(S(=O)(=O)Nc2ccc3c(c2)C(=O)N([C@@H](C)CO)C[C@H](C)[C@H](CN(C)Cc2ccc(-c4ccccc4)cc2)O3)cc1` was tested, and the cytotoxicity call was “inactive”.
For `C[C@@H]1CN([C@H](C)CO)C(=O)c2cc(NC(=O)Nc3ccc(C(F)(F)F)cc3)ccc2O[C@@H](C)CCCCO[C@@H]1CN(C)C(=O)C1CCCCC1`, the cytotoxicity call was “active”.
`CN(CP(=O)(O)CN1CCOCC1)S(C)(=O)=O` was tested, and the cytotoxicity call was “inactive”.
`CO[C@H]1CN(C)C(=O)c2cc(NS(C)(=O)=O)ccc2OC[C@H](C)N(S(C)(=O)=O)C[C@@H]1C` was tested, and the cytotoxicity call was “inactive”.
With `Cc1noc(C)c1NC(=O)Nc1ccc2c(c1)C(=O)N([C@@H](C)CO)C[C@@H](C)[C@H](CN(C)CC1CC1)OCCCC[C@H](C)O2` the cytotoxicity call was “inactive”.
With `C[C@@H]1CCCCO[C@H](CN(C)S(=O)(=O)c2ccccc2)[C@@H](C)CN([C@H](C)CO)C(=O)c2cc(NS(=O)(=O)c3cn(C)cn3)ccc2O1` the cytotoxicity call was “inactive”.
For `COc1cccc(NC(=O)N(C)C[C@@H]2Oc3cc(C#CC4(O)CCCC4)ccc3S(=O)(=O)N([C@H](C)CO)C[C@@H]2C)c1`, the cytotoxicity call was “inactive”.
With `CCS(=O)(=O)NCC[C@@H]1CC[C@@H](NC(=O)Cc2ccccn2)[C@@H](CO)O1` the cytotoxicity call was “inactive”.
With `COCC#Cc1ccc2c(c1)O[C@H](CN(C)Cc1ccccc1F)[C@@H](C)CN([C@H](C)CO)S2(=O)=O` the cytotoxicity call was “inactive”.
`CC(C)(C)NCC(O)COc1ccccc1C1CCCC1.O=S(=O)(O)O` (stereo not drawn) was tested, and the cytotoxicity call was “active”.
With `C[C@H]1CN([C@@H](C)CO)C(=O)c2cc(C#Cc3ccncc3)cnc2O[C@@H]1CN(C)S(=O)(=O)c1ccccc1F` the cytotoxicity call was “active”.
`C[C@@H]1CCCCO[C@H](CN(C)S(=O)(=O)c2ccc(Cl)cc2)[C@@H](C)CN([C@H](C)CO)C(=O)c2cc(NS(=O)(=O)c3ccccc3)ccc2O1` was tested, and the cytotoxicity call was “inactive”.
For `CC(C)NC(=O)Nc1ccc2c(c1)CC(=O)N([C@H](C)CO)C[C@@H](C)[C@H](CN(C)Cc1ccc(Oc3ccccc3)cc1)O2`, the cytotoxicity call was “inactive”.
In the case of `CN1C(=O)c2cc(NC(=O)Nc3ccccc3F)ccc2OC[C@H]2O[C@@H](CC(=O)Nc3cccc(Cl)c3)CC[C@@H]21`, the cytotoxicity call is reported as “active”.
`COc1ccc(CN(C)C[C@H]2OCCCC[C@@H](C)Oc3ccc(NC(=O)CCC(F)(F)F)cc3C(=O)N([C@H](C)CO)C[C@H]2C)cc1` was tested, and the cytotoxicity call was “inactive”.
For `C[C@@H]1CN([C@H](C)CO)C(=O)c2cc(NC(=O)c3ccccc3)ccc2O[C@@H](C)CCCCO[C@@H]1CN(C)C(=O)Cc1ccccc1`, the cytotoxicity call was “inactive”.
With `COc1ccc(CN(C)C[C@@H]2OCCCC[C@@H](C)Oc3ccc(NC(=O)Nc4ccc(C(F)(F)F)cc4)cc3C(=O)N([C@H](C)CO)C[C@@H]2C)cc1` the cytotoxicity call was “active”.
In the case of `C[C@@H]1CCCCO[C@H](CN(C)S(C)(=O)=O)[C@@H](C)CN([C@H](C)CO)C(=O)c2cc(NC(=O)Nc3cccc4ccccc34)ccc2O1`, the cytotoxicity call is reported as “inactive”.
With `O=C(O)CCC(=O)c1ccc(-c2ccccc2)cc1` the cytotoxicity call was “inactive”.
In the case of `C=CCOC(=O)[C@H]1[C@@H]2C(=O)O[C@@H](c3ccccc3)[C@@H](c3ccccc3)N2[C@@H](c2ccc(OCCOC(=O)[C@@H]3C[C@@H]4C(=O)N5CCC[C@H]5C(=O)N4[C@@H]3c3cccc(OCCO)c3)cc2)[C@]12C(=O)Nc1ccc(I)cc12`, the cytotoxicity call is reported as “inactive”.
`C[C@H](CO)N1C[C@H](C)[C@H](CN(C)C(=O)Nc2cccc3ccccc23)OCCCC[C@H](C)Oc2ccc(NS(=O)(=O)c3ccc(F)cc3)cc2C1=O` was tested, and the cytotoxicity call was “inactive”.
`C[C@@H]1CN([C@H](C)CO)C(=O)c2cc(NS(=O)(=O)c3ccc(Cl)cc3)ccc2O[C@@H](C)CCCCO[C@H]1CN(C)C(=O)Nc1ccccc1` was tested, and the cytotoxicity call was “inactive”.
In the case of `C[C@@H]1CN([C@H](C)CO)C(=O)Cc2cc(NC(=O)Nc3ccc(F)cc3)ccc2O[C@@H]1CN(C)Cc1ccc(-c2ccccc2)cc1`, the cytotoxicity call is reported as “inactive”.
With `C[C@@H]1CCCCO[C@@H](CN(C)C(=O)CCCN(C)C)[C@@H](C)CN([C@@H](C)CO)C(=O)c2cc(NC(=O)Nc3ccc(C(F)(F)F)cc3)ccc2O1` the cytotoxicity call was “inactive”.
In the case of `COCC(=O)Nc1ccc2c(c1)OC[C@@H](C)N(Cc1ccccc1F)C[C@H](C)[C@H](OC)CN(C)C2=O`, the cytotoxicity call is reported as “inactive”.
In the case of `C[C@@H]1CN([C@@H](C)CO)C(=O)c2cc(NC(=O)Nc3ccc4c(c3)OCO4)ccc2O[C@@H](C)CCCCO[C@H]1CN(C)Cc1ccc(Cl)c(Cl)c1`, the cytotoxicity call is reported as “inactive”.
For `CN1CCN(C(=O)C[C@H]2CC[C@H]3[C@@H](COc4ccc(NC(=O)c5ccc(F)c(F)c5)cc4C(=O)N3C)O2)CC1`, the cytotoxicity call was “inactive”.
With `C[C@H]1CN([C@@H](C)CO)C(=O)c2cc(NC(=O)CCCCCC(=O)Nc3ccccc3N)ccc2O[C@H]1CN(C)Cc1ccc(Oc2ccccc2)cc1` the cytotoxicity call was “inactive”.
For `COCCOC(=O)N1C(=O)[C@@]2(c3cc(C#Cc4ccc(OC)cc4)ccc31)[C@H](C(=O)N1CCCCCCC1)[C@H]1C(=O)O[C@H](c3ccccc3)[C@H](c3ccccc3)N1[C@@H]2c1ccc(O)cc1`, the cytotoxicity call was “inactive”.
In the case of `C[C@H]1CN([C@@H](C)CO)C(=O)Cc2cc(NS(=O)(=O)c3cccs3)ccc2O[C@@H]1CN(C)Cc1ccc(Oc2ccccc2)cc1`, the cytotoxicity call is reported as “inactive”.
In the case of `C=CC1CN2CCC1CC2C(O)c1ccnc2ccc(OC)cc12` (stereo not drawn), the cytotoxicity call is reported as “inactive”.
With `C[C@@H]1CCCCO[C@@H](CN(C)S(=O)(=O)c2ccc(Cl)cc2)[C@H](C)CN([C@@H](C)CO)C(=O)c2cc(NC(=O)Nc3ccc(C(F)(F)F)cc3)ccc2O1` the cytotoxicity call was “inactive”.
For `C[C@@H]1CN([C@@H](C)CO)C(=O)c2cc(NC(=O)Nc3ccc4c(c3)OCO4)ccc2O[C@@H](C)CCCCO[C@@H]1CN(C)S(=O)(=O)c1cccs1`, the cytotoxicity call was “inactive”.
`O=C1N[C@H](Cc2c[nH]c3ccccc23)COC(=O)[C@@H](Cc2ccc(F)cc2)CCC=CC[C@@H]1CC(=O)N(CCO)Cc1ccccc1` was tested, and the cytotoxicity call was “inactive”.
In the case of `CN(C)CCOC(c1ccc(Cl)cc1)c1ccccn1.O=C(O)C=CC(=O)O` (stereo not drawn), the cytotoxicity call is reported as “inactive”.
`Cc1noc(C)c1S(=O)(=O)Nc1ccc2c(c1)CC(=O)N([C@H](C)CO)C[C@H](C)[C@@H](CN(C)Cc1ccc(Oc3ccccc3)cc1)O2` was tested, and the cytotoxicity call was “active”.
`C[C@@H]1CN([C@H](C)CO)C(=O)c2cccc(NC(=O)Nc3ccc(C(F)(F)F)cc3)c2O[C@H]1CN(C)Cc1ccc(Cl)c(Cl)c1` was tested, and the cytotoxicity call was “inactive”.
In the case of `CCCCNC(=O)N1C[C@@H]2[C@H](CN)[C@@H]2C1`, the cytotoxicity call is reported as “inactive”.
With `CC(C)CC#Cc1cnc2c(c1)C(=O)N([C@@H](C)CO)C[C@@H](C)[C@H](CN(C)S(=O)(=O)c1ccccc1)O2` the cytotoxicity call was “inactive”.
`C[C@H]1CN([C@@H](C)CO)C(=O)Cc2cc(NC(=O)Nc3ccc(C(F)(F)F)cc3)ccc2O[C@@H]1CN(C)Cc1ccc(-c2ccccc2)cc1` was tested, and the cytotoxicity call was “inactive”.
In the case of `C[C@@H]1CCCCO[C@H](CN(C)C(=O)Cc2ccccc2)[C@@H](C)CN([C@@H](C)CO)C(=O)c2cc(NC(=O)Nc3ccc(F)cc3)ccc2O1`, the cytotoxicity call is reported as “inactive”.
In the case of `O=C(C[C@@H]1C=C[C@H](NS(=O)(=O)c2ccccc2F)[C@H](CO)O1)NCCCN1CCOCC1`, the cytotoxicity call is reported as “inactive”.
For `CCCCCCNC(=O)n1cc(F)c(=O)[nH]c1=O`, the cytotoxicity call was “active”.
